Source: PubChem BioAssay (National Center for Advancing Translational Sciences (NCATS))
Shown are actives, neighbours in structure and some others; about 1.3% of the full set was active somewhere.
RE007 growth inh – less growth of the S. pombe RE007 Vpr strain; S. pombe RE007 Vpr strain, BacTiter-Glo ATP luminescence, 24 h; Potency, µM (series often up to 92.2 µM), inactives show at the top dose activity change, negative = less growth, usual class: inhibitors; 360,000 compounds, 0.21% hits; AID 651644; active = well fitted falling curve with a large enough effect; inconclusive = small, poorly fitted or top-dose-only effect; inactive = no such curve, though single readings can be large or run the other way; note: nearly all actives have a fitted effect of over 50% in size
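Fission yeast strain RE007, carrying one chromosomally integrated HIV-1 vpr copy, was seeded at OD 0.01 in PMG+AL medium with 23 nL pinned compound. After 24 h at 30 °C and 99% humidity, viability was read by BacTiter-Glo luminescence.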
TbPYK inhibitor – inhibitors of Trypanosoma brucei pyruvate kinase. TbPYK enzyme, Kinase-Glo Plus ATP luminescence, 45 min. AID 624173. 410,000 compounds, 0.12% hits. Potency, µM (highest dose often 76.8 µM), for the others: top-dose activity, negative = inhibition, usual class: inhibitors; note: nearly all actives have a fitted effect of over 50% in size
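Luminescent Kinase-Glo Plus end-point after 45 min room-temperature reaction of T. brucei pyruvate kinase started with 130 uM ADP (final). Buffer TEA 50 mM pH 7.2 with KCl, MgCl2, BSA, Tween-20; titration-based qHTS with fitted concentration-effect curves.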
AMA1-RON2 inh – AMA1-RON2 (P. falciparum) interaction inhibition; AlphaScreen AMA1-biotinylated RON2 peptide binding; Potency, µM (highest dose often 58.2 µM), for the others: top-dose activity change, negative = inhibition, usual class: inhibitors; 360,000 compounds, 0.2% hits; AID 720542;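 note: 0% = vehicle wells and -100% = peptide control; nearly all actives have a fitted effect of over 45% in size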
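AMA1 (3D7) with his tag at 25 nM final met compounds first, then biotinylated RON2 peptide at 25 nM; detection used donor plus acceptor beads, 10 µg/mL apiece, read by AlphaScreen after 30 min at room temperature.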
Vaccinia Venus – vaccinia inhibition (Venus reporter); Potency, µM (highest dose often 36.5 µM), inactives show at the top dose activity change, negative = inhibition, most hits filed as inhibitors; Vaccinia virus Venus reporter expression, fluorescence; 330,000 compounds, 0.46% hits; calls by dose curve; tested in A549 cells; note: nearly all actives have a fitted effect of over 30% in size
LmPK inh – blocks Leishmania mexicana pyruvate kinase activity; 290,000 compounds, 0.37% hits; Potency, µM (doses to about 57.5 µM), for inactives: top-dose activity change, negative = inhibition, most hits filed as inhibitors; Q27686; AID 1721; purified LmPK, Kinase-Glo ATP luminescence, 1 h
Target sequence (Q27686 whole entry, looked up): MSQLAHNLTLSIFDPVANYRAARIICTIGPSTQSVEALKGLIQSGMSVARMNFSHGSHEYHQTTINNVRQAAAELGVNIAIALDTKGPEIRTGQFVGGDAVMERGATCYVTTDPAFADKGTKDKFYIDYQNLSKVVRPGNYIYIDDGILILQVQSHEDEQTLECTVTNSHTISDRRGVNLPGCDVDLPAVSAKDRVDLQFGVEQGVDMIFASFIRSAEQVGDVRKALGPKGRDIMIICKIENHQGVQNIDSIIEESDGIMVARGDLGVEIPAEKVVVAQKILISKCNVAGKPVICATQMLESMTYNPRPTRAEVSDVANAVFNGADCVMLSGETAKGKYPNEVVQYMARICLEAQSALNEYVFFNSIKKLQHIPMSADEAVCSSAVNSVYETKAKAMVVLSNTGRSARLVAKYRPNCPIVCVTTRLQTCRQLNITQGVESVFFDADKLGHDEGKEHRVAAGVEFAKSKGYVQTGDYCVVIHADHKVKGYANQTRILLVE
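Pyruvate kinase activity monitored as ATP production (luciferase luminescence). Conditions: 0.1 nM enzyme, 0.5 mM PEP, 0.1 mM ADP, 1 h, RT; normalized against uninhibited and no-enzyme wells.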
Vaccinia mCherry – vaccinia inhibition (mCherry reporter). 310,000 compounds, 0.63% hits. Potency, µM (doses to about 36.5 µM), for the others: at the top dose activity change, negative = inhibition, most hits filed as inhibitors. Vaccinia virus mCherry reporter infection, fluorescence; calls by dose curve; tested in A549 cells; note: nearly all actives have a fitted effect of over 35% in size
* hit, by the source's call; i = inactive; ? = inconclusive; . = not tested or not shown; ! = not confirmed by another sample; [ ] = remark or other dose. Unless noted, calls come from the whole dose curve; as a rule, active = well fitted curve in the direction sought with a large enough effect; inconclusive = small, poorly fitted or top-dose-only effect, or another doubt; inactive = no such curve, though single readings can be large; an effect the other way counts as inactive or inconclusive. Unless noted, % is set by controls: 0 for no effect and ±100 for the full control effect; potency is the fitted concentration of half-maximal effect.

SMILES	RE007 growth inh	TbPYK inhibitor	AMA1-RON2 inh	Vaccinia Venus	LmPK inh	Vaccinia mCherry
COc1ccc(CC(=O)N2CCN(C(=O)Cc3ccc(OC)cc3)CC2)cc1	16.7%	-3.4%	1.4%	-8.0%	4.3%	i
COC(=O)c1nc(-c2ccc3c(n2)C(=O)C(N)=C(OC)C3=O)c(N)c(-c2ccc(OC)c(OC)c2O)c1C	7.4%	-0.2%	59.3%	-5.1%	-8.4%	-8.4%
COc1ccc(C(=O)NNC(=O)c2ccccn2)cc1	10µM*	?	26.9%	.	1.26µM*	.
O=C(NCCCN1CCCCCC1)c1ccc2c(c1)sc1nc(-c3ccccc3)cn12	.	1.2%	.	?	.	-15.9%
CC(=O)Nc1ccc(Oc2ccc([N+](=O)[O-])cc2Cl)cc1	0.7%	1.3%	1.5%	-3.6%	1.3%	-8.0%
O=C(Cn1c(-c2cccs2)cc2cc(F)ccc21)NCCc1ccc(Cl)cc1	.	-2.8%	.	-3.1%	.	-2.0%
COc1cc(OC)cc(C(=O)NNC(=O)c2ccccn2)c1	-2.4%	-12.1%	115.1%	?	-3.9%	?
C[C@]12c3[nH]c4ccc(Cl)cc4c3CCN1C(=O)[C@@H](CC(=O)NCC13CC4CC(CC(C4)C1)C3)C[C@@H]2C(=O)N1CCCCC1	13.2%	4.2%	-17.6%	?	.	28.2µM*
Cc1ccc(SC2=C(N(C)C)C(=O)c3ccccc3C2=O)cc1	?	-18.7%	8.91µM*	1.3%	.	-11.4%
O=C([C@@H]1C[C@@H](Sc2nc3ccccc3[nH]2)CN1Cc1ccc(C(F)(F)F)cc1)N1CCN(c2ccccc2F)CC1	.	.	.	0.0%	.	-5.5%
Nc1ncn([C@@H]2O[C@H](CO)[C@@H](O)[C@H]2O)c(=O)n1	-0.1%	0.0%	-0.1%	6.31µM*	.	2.82µM*!
CC(=O)NC(c1ccc(C)cc1)c1cc([N+](=O)[O-])c2cccnc2c1O (centres undefined)	15.6%	-30.2%	-32.9%	?	8.7%	12.6µM*
Cc1ccc(C(C[N+](=O)[O-])c2c(N)n(C)c(=O)n(C)c2=O)cc1 (centres undefined)	?	-9.5%	13.9%	.	-2.4%	.
COc1cccc(OC)c1-c1cc(C(=O)NC2(C(=O)O)C3CC4CC(C3)CC2C4)nn1-c1ccnc2cc(Cl)ccc12 (centres undefined)	.	-9.5%	.	.	.	.
CCOc1ccc(NC2=C(OC)C(=O)c3ccccc3C2=O)cc1	-27.1%	4.6%	8.91µM*	3.0%	-16.2%	0.2%
CN=c1c([N+](=O)[O-])nn(-c2ccc3c(c2)OCCO3)n1O	-3.9%	0.3%	0.9%	?	-7.5%	12.6µM*
CC(=O)Oc1ccc2ccc(=O)oc2c1	-2.8%	2.6%	5.0%	0.0025µM*	3.4%	100µM*
O=C1c2ccccc2-c2onc3c(N4CCN(CCO)CC4)cc(N4CCN(C(=O)c5ccco5)CC4)c1c23	-14.1%	-13.1%	14.1µM*	233.2%	-11.5%	?
N/C(=N\OC(=O)c1ccc(Cl)cc1)c1ccccn1	?	?	39.0%	.	5.01µM*	.
Nc1ccc(N)c(C(=O)O)c1	6.0%	-19.6%	8.91µM*	.	?	.
CCCCCCCCCCn1c2c(c(=N)c3c1CCC3)CCC2	?	5.8%	-6.3%	10µM*	-2.2%	12.6µM*
CC/C=C(\C(=O)N[C@H]1C(=O)N2C(C(=O)OCOC(=O)C(C)(C)C)=C(COC(N)=O)CS[C@H]12)c1csc(N)n1	.	-8.3%	.	.	.	.
c1ccc(-c2ccc(-n3ccnc3)cc2)cc1	28.2µM*	-7.2%	-13.5%	0.9%	-6.0%	-3.9%
COc1ccc2c(C#CCCO)c(-c3ccc(S(C)(=O)=O)cc3)sc2c1	1.1%	-2.9%	1.3%	?	.	?
C=CCOc1ccc(C[C@H](N)C(=O)NC[C@H]2O[C@@H](n3cnc4c(N)ncnc43)[C@H](O)[C@@H]2O)cc1	-3.8%	4.4%	18.0%	-3.6%	.	i
SMILES	RE007 growth inh	TbPYK inhibitor	AMA1-RON2 inh	Vaccinia Venus	LmPK inh	Vaccinia mCherry
CC(C)N(C(=O)[C@H]1C[C@H](CC(=O)NCc2cccc(C(F)(F)F)c2)C(=O)N2CCc3c([nH]c4ccc(Cl)cc34)[C@]12C)C(C)C	8.8%	3.9%	1.7%	11.2µM*	.	?
COc1cc(OC)cc(-c2n[nH]c(=S)n2-c2ccc3c(c2)OCCO3)c1	0.8%	2.51µM*	58.1%	-28.6%	-6.4%	?
Cc1ccc(NC(=O)N2CCc3ccccc32)cc1	?	-26.1%	2.6%	.	25.1µM*	.
S=c1[nH]nc(-c2ccc(Br)cc2)n1-c1ccc2c(c1)OCCO2	19.8%	?	79.8%	-3.9%	?	-13.0%
CC1CCCC(C)N1C(=O)c1ccc2c(c1)S(=O)(=O)c1ccccc1C2=O (centres undefined)	-2.3%	-1.4%	4.5%	-11.5%	0.2%	-10.8%
Cc1ccc(Cl)cc1-n1ncc2c(N3CCCCCC3)ncnc21	.	1.8%	.	-19.7%	.	?
COc1ccc(/C=C/C(=O)c2ccccn2)cc1	?	?	-7.1%	21.2%	8.91µM*	i
C#CC[N+](C)(C)CCCCCCCCC	-4.7%	-2.1%	-2.0%	?	-3.5%	11.2µM*
COCCNC(=O)CCCn1c(SCc2ccccc2Cl)nc2c(sc3ccccc32)c1=O	.	0.6%	.	-16.3%	.	-12.2%
Cc1ccc(N2C(=O)C3C4C=CC(CNC(=S)N5CCN(c6ccccn6)CC5)(O4)C3C2=O)cc1 (centres undefined)	3.98µM*	-10.2%	-5.2%	.	0.4%	.
Cc1cc(C(=O)Nc2ccccc2-c2nc(CNC(=O)c3cscn3)c(C)o2)c(C)o1	.	.	.	0.4%	.	-9.9%
c1cncc(OC2CCN(Cc3ccc4c(c3)CN(Cc3ccc5c(c3)CCO5)CCO4)CC2)c1	.	.	.	-3.8%	.	-18.9%
Cc1ccccc1C1(CC(=O)N2CCCC2c2nccs2)CC(=O)N(C2CCCC2)C1=O (centres undefined)	.	.	.	-22.0%	.	i
COc1ccc(CC2NC[C@H](O)[C@H]2OC(C)=O)cc1 (some centres undefined)	.	.	.	1µM*	.	0.794µM*
O=C(O)CSc1cc(NS(=O)(=O)c2ccc(Cl)cc2)c2ccccc2c1O	?	?	-22.3%	?	?	14.1µM*
O=C(N/N=C/c1cc(Cl)ccc1O)c1ccc(Br)cc1	3.9%	3.8%	-14.2%	?	-3.2%	3.16µM*
CCCCc1nc2c(c3c1C[C@H](C)OC3)CN(S(=O)(=O)c1ccc(C#N)cc1)CC2	.	.	.	.	-6.7%[11.5 µM]	.
c1csc(CNc2nc(CN3CCCC(c4nc5ccccc5o4)C3)nc3ccccc23)c1 (centres undefined)	.	.	.	1.6%	.	-13.9%
Cc1nn(CCC(=O)N2CCN(c3ccccc3)CC2)c(C)c1S(=O)(=O)N1CCCC1	.	-0.2%	.	-4.1%	.	-11.7%
Nc1ccc(Cc2ccc(C=O)cc2)cc1	.	.	.	-15.1%	.	i
